# Experimental data as given in PMC4336329 (PLoS ONE, 2015).
# The campaign covered roughly 310,000 compounds. About 2,200 (0.71%) showed an effect of 50% or more. Effects have a minus sign here. For the sample, strong results were picked, then their nearest neighbours and some compounds at random.
# Target: human ether-à-go-go-related gene (hERG) potassium channel (human, UniProt Q12809)
# Test: primary screen, population patch clamp on CHO cells stably expressing hERG; higher = less effect of the substance
# human ether-à-go-go-related gene (hERG) potassium channel, sequence (Q12809 whole entry, looked up): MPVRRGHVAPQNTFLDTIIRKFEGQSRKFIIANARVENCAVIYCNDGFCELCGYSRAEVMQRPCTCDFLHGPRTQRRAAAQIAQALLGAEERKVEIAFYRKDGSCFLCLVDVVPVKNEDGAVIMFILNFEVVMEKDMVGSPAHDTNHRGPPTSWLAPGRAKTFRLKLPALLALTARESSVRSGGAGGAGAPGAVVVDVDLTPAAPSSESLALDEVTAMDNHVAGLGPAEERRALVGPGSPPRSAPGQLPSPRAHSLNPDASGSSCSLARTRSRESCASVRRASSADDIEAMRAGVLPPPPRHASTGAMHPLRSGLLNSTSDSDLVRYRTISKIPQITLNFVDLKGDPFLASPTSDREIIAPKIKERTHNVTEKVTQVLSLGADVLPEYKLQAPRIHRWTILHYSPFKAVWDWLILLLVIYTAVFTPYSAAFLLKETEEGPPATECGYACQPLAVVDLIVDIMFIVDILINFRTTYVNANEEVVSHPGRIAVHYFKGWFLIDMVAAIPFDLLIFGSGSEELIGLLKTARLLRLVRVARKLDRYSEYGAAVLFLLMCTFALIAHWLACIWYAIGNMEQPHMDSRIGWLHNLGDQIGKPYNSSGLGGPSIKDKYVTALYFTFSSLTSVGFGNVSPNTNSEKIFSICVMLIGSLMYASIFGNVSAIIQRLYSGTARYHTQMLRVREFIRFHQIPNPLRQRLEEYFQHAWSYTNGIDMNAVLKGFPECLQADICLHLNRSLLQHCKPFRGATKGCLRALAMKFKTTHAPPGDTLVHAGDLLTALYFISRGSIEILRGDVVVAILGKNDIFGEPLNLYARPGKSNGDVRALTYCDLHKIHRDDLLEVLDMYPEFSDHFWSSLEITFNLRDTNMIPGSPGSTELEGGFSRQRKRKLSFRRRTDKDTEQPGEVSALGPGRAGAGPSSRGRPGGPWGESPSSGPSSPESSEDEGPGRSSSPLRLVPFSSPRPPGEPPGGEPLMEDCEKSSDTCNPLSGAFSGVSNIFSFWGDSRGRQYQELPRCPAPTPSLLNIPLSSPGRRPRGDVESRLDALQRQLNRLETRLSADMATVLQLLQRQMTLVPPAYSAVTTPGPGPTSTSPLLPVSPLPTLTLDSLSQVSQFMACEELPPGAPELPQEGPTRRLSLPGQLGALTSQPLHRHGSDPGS
row,Compound,"hERG current change (%, negative = inhibition) at 1uM"
1,COc1ccc(C(=O)C2CCCN(Cc3cccc(C)n3)C2)c(OC)c1 (centres unmarked),-58.3%
2,CCOC(=O)C1CCN(CC(O)COCc2ccc(Cl)cc2)CC1.Cl (centres unmarked),-58.6%
3,COc1ccc(CCNC(=O)c2ccc3c(c2)OCO3)cc1,11.4%
4,CCOC(=O)CSc1nc(Cc2ccccc2)nc2ccccc12,3.08%
5,O=C(CCCN1CCC(NC(=O)c2ccccc2)CC1)c1ccc(Cl)cc1,-59.5%
6,CCN1C(=O)/C(=C\N2CCN(c3cccc(Cl)c3)CC2)SC1=S,6.97%
7,CCOC(=O)c1c(C)nc2ncccn12,2.38%
8,Cc1c(C(=O)OCC(=O)Nc2ccc(C(N)=O)cc2)cccc1[N+](=O)[O-],11%
9,CCCCCCCCCCOC(=O)Cn1c(COc2cccc(C)c2)[n+](C)c2ccccc21.[Cl-],-43.9%
10,COc1ccc(N2CCN(Cc3nc(N)nc(Nc4ccccc4OC)n3)CC2)cc1,-14.5%
11,CCN(c1ccccc1)S(=O)(=O)c1ccc2[nH]c(=O)[nH]c2c1,8.82%
12,CCC1(CC)NC(=O)N(CC(=O)OCC(=O)Nc2ccc(F)c(F)c2F)C1=O,4.85%
13,Cl.Fc1ccc(C(OCCN2CCN(CCCc3ccccc3)CC2)c2ccc(F)cc2)cc1,-71.3%
14,Cl.OC(COCC1COc2ccccc2O1)CN1CCN(c2ccccc2F)CC1 (centres unmarked),-19.9%
15,CCC1CCCCN1CCCCOc1cccc(Cl)c1.O=C(O)C(=O)O (centres unmarked),-55.6%
16,Cl.OCCCN1CCN(CCCOc2ccccc2-c2ccccc2)CC1,-57.7%
17,CN(C)CCCN(C(=O)COc1ccc(Cl)cc1)c1nc2c(F)cccc2s1.Cl,-16.9%
18,COC(=O)C1CCN(C(=O)Cc2ccc(C)cc2)CC1,10.2%
19,O=c1[nH]ncn1-c1ccccc1C(F)(F)F,10.3%
20,COCCn1ccc2c(OCC(=O)NCCc3ccccc3)cccc2c1=O,0.744%
21,O=C(c1cccnc1NCc1ccc(F)cc1)N1CCOCC1,5.16%
22,COCCCn1c(SCC(=O)NCc2ccccc2)nc2ccccc2c1=O,-8.03%
23,CCOCCN1CCN(c2nnc3n2-c2ccc(Cl)cc2C(c2ccccc2Cl)=NC3)CC1.O=CO,-57.6%
24,COc1ccc(N2CCC(CNC(=S)Nc3cccc(OC)c3)C2)cc1 (centres unmarked),8.46%
25,O=C(c1ccc2c(c1)N(Cc1ccccc1)C(=O)CS2)N1CCOCC1,1.45%
26,CCOC(=O)C1(CCOc2ccccc2)CCN(Cc2ccc(C(=O)OC)cc2)CC1,-15.5%
27,C=CCNC(=O)C1CCN(c2cc(C)nc(-c3ccccc3)n2)CC1,-12.2%

row,Compound,"hERG current change (%, negative = inhibition) at 1uM"
1,CC1CN(C(=O)CCC(=O)NCCCN2CCC(Cc3ccccc3)CC2)c2cc(Cl)ccc2O1 (centres unmarked),-62.2%
2,COC(=O)C1=C(C(=O)OC)SC2(S1)C(C(=O)OC)=C(C(=O)OC)SC1=C2c2cc(C)cc(C)c2NC1(C)C,19.8%
3,CCOC(=O)C1CCN(C(=O)c2cc3c(C)cc(C)cc3[nH]2)CC1,12%
4,Cc1ccc([N+](=O)[O-])c(OCCCN2CCCCCC2)c1.O=C(O)C(=O)O,-14.5%
5,COC(=O)c1ccc(NC(=O)c2cc[n+]([O-])cc2)cc1,10.9%
6,O=C(CN1C(=O)C2CC=CCC2C1=O)N1CCN(c2ccc([N+](=O)[O-])cc2)CC1 (centres unmarked),-64.2%
7,Br.CCCCn1c(=N)n(CCOc2ccc(C)cc2)c2ccccc21,-59.6%
8,Cc1ccc2[nH]c(=O)c(CN(CCCN(C)C)C(=O)Nc3ccc(Cl)cc3)cc2c1,-62.7%
9,CCCCN(C(=O)/C=C/c1ccco1)c1c(N)n(Cc2ccccc2)c(=O)[nH]c1=O,7.19%
10,Cc1cc(C)cc(NC(=O)C(c2ccccc2)N2CCCC2)c1 (centres unmarked),12.6%
11,COc1ccc(-n2c(Cc3cccn3C)nnc2SCC(=O)Nc2cc(Cl)ccc2OC)cc1,-50.9%
12,CCOc1ccccc1N1CCN(c2nc3ccccc3nc2C(C#N)C(=O)OC(C)C)CC1 (centres unmarked),12.5%
13,Cc1ccc(-n2ncc3c2CCCC3NC(=O)c2cnccn2)cc1C (centres unmarked),10.3%
14,COCCNS(=O)(=O)c1ccc(C2CNC(=O)C2)cc1 (centres unmarked),11.3%
15,CCOC(=O)CSc1nnc(Cn2c(=O)sc3ccccc32)n1C,-3.18%
16,O=C(c1cc2c(ccc3ccccc32)o1)N1CCCCC1,14.4%
17,C=CCOC(=O)Nc1ccc(Cl)cc1NC(=O)OCC=C,0.411%
18,COc1cccc(NC(=S)NCc2cccnc2)c1,11.1%
19,CC1(C)Cc2c(cnn2-c2ccccc2)C(NC(=O)c2ccc[n+]([O-])c2)C1 (centres unmarked),8.68%
20,C=CCn1c(SCC(=O)NNC(=O)Nc2ccc(C)cc2)nnc1-c1ccccc1,1.92%
21,COC(=O)c1cc2ccsc2n1Cc1ccccc1F,-2.01%
22,Cc1cc2c(cc(C(=O)OCC(=O)NCc3ccco3)n2C)s1,6.5%
23,Cc1cc(C)c(CN2CCCC(CNC(=O)c3ccc(F)cc3)C2)c(-n2cccn2)c1 (centres unmarked),-85.4%
24,COCCN(CC1CCCN(C2Cc3ccccc3C2)C1)C(=O)CSC (centres unmarked),7.99%
25,Cc1ccc(-n2nc3c(c2NC(=O)C2CC2)CS(=O)(=O)C3)cc1,-0.97%
26,CCOC(=O)C1CCN(CC(=O)c2c(C)[nH]c3cc(C)ccc23)CC1,-26.8%
